Laboratory results from PubChem BioAssay AID652065 (The Scripps Research Institute Molecular Screening Center, 2013).
Hit rate of the full screen: of about 4,300 compounds, about 3,000 (70%) were called active. The set was probably picked from earlier hits. Only a sample is shown. Unmarked numbers belong to inactive results.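 Rule for the calls: active = inhibition above a per-plate cutoff, the mean inhibition of sample wells plus 3 SD (cut at about 35% in these data); inactive = the rest.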

Assay: small molecules binding CAG repeat RNA – biochemical, fluorescence, confirmation (AID 652065);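 note: loss of TO-PRO-1 fluorescence as compound displaces dye from 1x1 AA loop RNA; 0% = DMSO only wells and 100% = 100 µM mitoxantrone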
Details: r(CAG) RNA repeat, TO-PRO-1 dye displacement fluorescence; at 3 µM; active compounds read high

Row | Compound | inhibition
1 | Cc1ccc(C(=O)/C=C/Nc2ccc(S(=O)(=O)Nc3onc(C)c3C)cc2)cc1 | 62.5% (active)
2 | O=C1CC(c2ccccc2)=NN1c1ccc([N+](=O)[O-])cc1 | 23.7%
3 | Cc1c(CCC(=O)N[C@@H](CC(C)C)C(=O)O)c(=O)oc2c(C)c3oc4c(c3cc12)CCCC4 | 48.4% (active)
4 | N#Cc1ccccc1CN1C(=O)S/C(=C/c2cccn2-c2cccc(C(=O)O)c2)C1=O | 63.3% (active)
5 | CCOC(=O)c1ccccc1N1C(=O)C2Sc3[nH]c(=O)sc3C(/C=C/c3ccccc3)C2C1=O (stereo unspecified) | 46.1% (active)
6 | C=C1c2c(Cl)ccc(O)c2C(O)=C2C(=O)[C@]3(O)C(O)=C(C(N)=O)C(=O)[C@@H](N(C)C)[C@@H]3[C@@H](O)C12 (stereo partly specified) | 70.9% (active)
7 | Oc1c(Cl)cc(Cl)c(Cl)c1Cc1c(O)c(Cl)cc(Cl)c1Cl | 91.4% (active)
8 | O=C(Nc1nc(-c2ccco2)c(-c2ccco2)s1)c1ccco1 | 34.7% (active)
9 | O=C(Nc1cccc(Cl)c1)Nc1ccccc1NS(=O)(=O)c1cccs1 | 34.4%
10 | Cc1ccc(Sc2cc(C(=O)c3ccccc3C(=O)O)ccc2[N+](=O)[O-])cc1 | 68.5% (active)
11 | CO/N=C(\C(=O)N[C@@H]1C(=O)N2C(C(=O)O)=C(COC(C)=O)CS[C@H]12)c1csc(N)n1 (stereo in doubt) | 48.1% (active)
12 | Cc1cc(N2C(=O)C(O)=C(C(=O)c3ccc(C)o3)C2c2ccc(OCc3ccccc3)cc2)no1 (stereo unspecified) | 64.8% (active)
13 | O=C(NC(=S)Nc1ccccc1C(=O)O)c1ccc(-c2ccc(Br)cc2)o1 | 82.7% (active)
14 | CCc1ccc(N2CC(C(=O)Nc3ccc(S(=O)(=O)Nc4nccs4)cc3)CC2=O)cc1 (stereo unspecified) | 42% (active)
15 | Cc1ccc2cc(/C=N/Nc3ccc(C(=O)O)cc3)c(Cl)nc2c1 | 46.6% (active)
16 | COc1ccc(-c2cc(C(=O)NC(Cc3c[nH]c4ccccc34)C(=O)O)c(C)o2)cc1OC (stereo unspecified) | 61.4% (active)
17 | COc1ccc(-c2cc(=O)oc3cc(OCC(=O)N[C@@H](Cc4c[nH]c5ccccc45)C(=O)O)ccc23)cc1 | 65.3% (active)
18 | Cc1ccc(N=C2NC(=O)/C(=C/C=C/c3ccco3)S2)cc1C | 48.9% (active)
19 | COc1ccc(S(=O)(=O)/N=C2\C=C(NS(=O)(=O)c3ccccc3)C(=O)c3ccccc32)cc1 | 85% (active)
20 | Cc1ccc([C@@H]2CC=C(C(=O)O)[C@H](c3cccc(Cl)c3)N2S(=O)(=O)c2ccc(C)cc2)cc1 | 80.4% (active)
21 | CCOC(=O)C1Nc2ccc(C(F)(F)F)cc2C2C=CCC12 (stereo unspecified) | 18.9%
22 | Fc1cccc(Cc2c(-c3cccc(Cl)c3)nc3ccc(Br)cn23)c1 | 40.3% (active)
23 | O=C(COc1ccccc1Cl)Nc1ccc(C(=O)c2ccc(C(=O)O)cc2)cc1 | 27.3%
24 | O=c1cc(CN2CCN(S(=O)(=O)/C=C/c3ccccc3)CC2)c2ccc(O)cc2o1 | 22.5%
25 | COc1ccc(OCC(=O)Nc2nnc(-c3ccco3)s2)cc1 | 12.6%
26 | CC(C)c1nc(SCC(=O)Nc2cccc(C(=O)O)c2)c2c3c(sc2n1)CCCC3 | 61.1% (active)

Row | Compound | inhibition
27 | CC(=O)Nc1ccc(-c2csc(NC(=O)Nc3ccccc3)n2)cc1 | 23.1%
28 | O=C(NNc1c2ccccc2nc2ccccc12)c1cc2ccccc2cc1O | 45.6% (active)
29 | C=CCNc1nc(N)c(C(=C(C#N)C#N)c2ccccc2)s1 | 15.9%
30 | CC(C)=CCCC1(C)C=Cc2c(ccc3c2[nH]c2cc(O)c(C)cc23)O1 (stereo unspecified) | 30.6%
31 | Cc1c(C)c2c(OCC(=O)N[C@@H](C(=O)O)c3ccccc3)cc3c(c2oc1=O)CCC(C)(C)O3 | 46.1% (active)
32 | C[C@H]([C@@H](O)[C@@H](O)[C@@H](C)C(C)(C)C)[C@H]1CC[C@H]2C3CC[C@H]4C[C@H](OS(=O)(=O)O)[C@@H](OS(=O)(=O)O)C[C@]4(C)[C@H]3CC[C@]12C (stereo partly specified) | 87.8% (active)
33 | COc1ccc(NS(=O)(=O)c2cc(NC(=O)CC(=O)c3ccc([N+](=O)[O-])cc3)ccc2C)cc1 | 44.4% (active)
34 | Cn1c2ccccc2c2cc(/C=C(\NC(=O)c3ccccc3)C(=O)NCC(=O)O)ccc21 | 39.8% (active)
35 | CCCCCCC(=O)Nc1nc(C)c(-c2csc(Nc3cc(Cl)ccc3OC)n2)s1 | 21.8%
36 | Cc1ccc(-n2c(SCC(=O)Nc3ccc(S(=O)(=O)Nc4nccs4)cc3)nnc2-c2cccnc2)cc1 | 58.8% (active)
37 | O=C(N/N=C/c1c(Cl)[nH]c2ccccc12)c1sc2ccccc2c1Cl | 22.9%
38 | O=C(O)CCn1cc(/C=C/C(=O)c2ccc(Cl)cc2)c(-c2cccc(Br)c2)n1 | 86.2% (active)
39 | O=C(Nc1nnc(-c2ccccc2)o1)c1cc(-c2cccs2)nc2ccccc12 | 68.2% (active)
40 | COc1ccc(C(=O)/C=C/c2ccc(-c3ccccc3)cc2)cc1CSCC(=O)O | 85.1% (active)
41 | N#Cc1c(NC(=O)C2CC(Cl)=CCC2C(=O)O)sc2c1CCCCC2 (stereo unspecified) | 38% (active)
42 | CN(C)S(=O)(=O)c1cccc(-c2nn(-c3ccccc3)cc2/C=C2\SC(=S)N(CC(=O)O)C2=O)c1 | 88.1% (active)
43 | O=C(Nc1ccccc1)Nc1nc2ccccc2s1 | 13.2%
44 | O=C(Nc1ccc(S(=O)(=O)Nc2nccs2)cc1)c1cccc(S(=O)(=O)N2CCOCC2)c1 | 20.8%
45 | CC[C@@H](C)[C@H](NC(=O)CCc1c(C)c2cc3c4c(oc3c(C)c2oc1=O)CCCC4)C(=O)O | 52.4% (active)
46 | O=c1ccc2c(-c3ccccc3S(=O)(=O)O)c3ccc(O)c(O)c3oc-2c1O | 91.4% (active)
47 | O=C1/C(=C/c2ccc(F)cc2)SC(=S)N1NS(=O)(=O)c1ccccc1 | 53.6% (active)
48 | Cc1ccccc1OCC(=O)Nc1nnc(S(=O)(=O)N2CCCC2)s1 | 33.1%
49 | O=C1c2cccc3cccc(c23)C(=O)N1CCCCCc1n[nH]c(=S)o1 | 26.9%
50 | O=C(Nc1cccc(F)c1)c1cc(-c2ccco2)nc2ccccc12 | 4.09%
51 | Cc1ccc(Nc2nc(-c3ccc(O)cc3O)cs2)nc1 | 23.4%
